# An excerpt weighted towards active compounds, which were near 7.9% of everything screened.
# LASV entry inh: Lassa virus entry inhibition; Lassa virus pseudotype entry inhibition, cell reporter; Potency, µM (series often up to 37.9 µM), inactives show at the top dose activity change, negative = inhibition, actives largely listed as inhibitors; 300,000 tested, 1.2% active; AID 540256; calls by dose curve; tested in HEK293 cells; further: potency means the concentration at half of the fitted maximal effect; nearly all actives have a fitted effect of over 50% in size
# HCV inh: inhibitors of hepatitis C virus infection; Huh7.5.1 HCVcc-Cre infection, luciferase reporter, 44 h; Potency, µM (titrated, usually from 41.8 µM), for inactives: at the top dose activity change, negative = inhibition, usual class: inhibitors; 340,000 tested, 3.4% active; AID 651820; active means well fitted inhibition curve with a large enough effect; inconclusive means small, poorly fitted or top-dose-only effect, or another doubt; inactive means no such curve, though single readings can be large or run the other way; further: potency means the concentration at half of the fitted maximal effect
#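 Reporter virus HCVcc-Cre (~0.5 moi) infects cells exposed to compound; seeding density 1,000 cells/well with 4 h settling beforehand. Luminescence, 15 sec read, taken 44 h post-infection following a 15 min RT substrate incubation.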
# MARV entry inh: blocks Marburg virus binding to or entry into cells; Marburg virus pseudotyped entry inhibition, cell reporter; 300,000 tested, 1.8% active; Potency, µM (titrated, usually from 37.8 µM), inactives show at the highest dose activity change, negative = inhibition, most hits filed as inhibitors; calls by dose curve; tested in HEK293 cells; further: potency means the concentration at half of the fitted maximal effect
# HCMV antiviral: blocks human cytomegalovirus replication; HFF cells, HCMV-luciferase reporter, 72 h; stronger effect = lower value; activity change, negative = inhibition, % at 57.5 µM; 410,000 tested, 4.5% active; AID 1259415; in the data active means activity change below about -60%; inconclusive means no clear call, values can overlap the other calls; inactive means above about -39%
#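 Human foreskin fibroblasts infected with luciferase-reporter HCMV at MOI 1 PFU/cell, compounds at two doses. Luciferase measured 72 h post infection; normalized to buffer-only basal and Salinomycin (10uM) controls.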
# FMDV inh: foot and mouth disease virus antiviral activity; Potency, µM (doses to about 57.9 µM), for the others: top-dose activity change, negative = inhibition, hits mostly inhibitors; 410,000 tested, 1.2% active; FMDV antiviral cell-based qHTS; AID 1159524; calls by dose curve; tested in HEK293T cells; further: read-out not given here; potency means the concentration at half of the fitted maximal effect; nearly all actives have a fitted effect of over 45% in size
# Active calls of the source: *; ? = inconclusive; / = no result given; [ ] = remark or other dose. On the % scale 0 is the no-effect control and ±100 the full control effect.
SMILES,LASV entry inh,HCV inh,MARV entry inh,HCMV antiviral,FMDV inh
Cc1cccc(NC(=O)c2ccc(-n3c(C)nnc3C)cc2)c1,-14%[46.1 µM],/,/,18,-14%
CCOC(=O)c1c(C)[nH]c(C)c1S(=O)(=O)N1CCN(c2ccccc2OC)CC1,-3%[46.1 µM],/,/,36,20%
CCOC(=O)c1ccc(NC(=O)c2cccc3c(=O)c4c([nH]c23)CCCC4)cc1,?,/,?,8,-5%
COc1ccc(NS(=O)(=O)c2cccc(C(=O)NNC(=O)c3ccccc3OC)c2)cc1,6%[46.1 µM],19%,-16%,41,8%
CCc1ccc(-n2c(=O)c3c4c(sc3n(Cc3ccccc3C#N)c2=O)CCCC4)cc1,-5%[46.1 µM],/,-7%[46.1 µM],8,-19%
CC(C)(c1ccccc1)c1ccc(OCC(O)CN2CCCC2)cc1 (stereo unspecified),?,?,2.8µM*,-32,-1%
COc1ccc2c(c1)O[C@@H](c1ccc3c(c1)OCO3)[C@H](OC(=O)Nc1ccc(C)c(Br)c1)C2=O,1%[14.3 µM],/,-12%[14.2 µM],/,/
CCOc1ccc(S(=O)(=O)N2CCN(C(=O)c3oc4ccc(OC)cc4c3C)CC2)cc1,?,?,?,-11,?
CS(=O)(=O)c1nc(-c2cccs2)cc(C(F)(F)F)n1,/,/,0%,/,/
COc1ccc(NS(=O)(=O)c2cccc(C(=O)N3CCC3)c2)cc1,-13%,?,-6%,-15,16%
O=[N+]([O-])c1ccc(/C=N/NC(=S)Nc2ccccc2)o1,14%,-10%,24%,-26,-4%
O=[N+]([O-])c1cnn(-c2nc(-c3cccs3)cc(C(F)(F)F)n2)c1,-16%[46.1 µM],-27%,6%[46.1 µM],-99*,-20%
COC(=O)c1cc(NC(=O)c2ccc(-c3ccc(Cl)cc3Cl)o2)cc(C(=O)OC)c1,-9%[46.1 µM],/,/,-7,-22%
CCOc1cc(CNCc2ccccn2)cc(Cl)c1OCC,-4%[46.1 µM],-26%,-2%[46.1 µM],-1,?
COc1ccc(-n2nnnc2C(CCSC)N2CCC(n3c(=O)[nH]c4ccccc43)CC2)cc1 (stereo unspecified),/,/,/,-35,-18%
N#Cc1cc2sc3nnc(-c4ccncc4)n3c2cc1C#N,-24%,?,?,-62*,0%
CCOCCCNC(=O)c1ccc2c(c1)ncn2-c1ccc(C)cc1C,?,-3%,-3%[46.1 µM],-29,-15%
COc1ccc(NC(=O)COc2cc(C)cc(C)c2)cc1S(=O)(=O)N1CCCCC1,?,4µM*,?,-34,-29%
Fc1cccc(-n2cc(-c3ccccc3)c3c(=S)nc[nH]c32)c1,/,?,/,?,0%
COc1ccc2c(=O)cc(-c3ccncc3)oc2c1OC,-18%[46.1 µM],11µM*,?,-38,-13%
CCOC(=O)CC1(C)c2nc(NC(C)=O)sc2Cc2sc(NC(C)=O)nc21,/,/,/,-97*,22%
Cc1ccc(NC(=O)CSc2ncnc3ccccc23)cc1S(=O)(=O)N1CCOCC1,?,?,?,6,?
Cc1cccc(OCC(=O)N(Cc2ccc(C(C)(C)C)cc2)Cc2ccco2)c1,?,/,-3%[46.1 µM],-82*,-25%
O=C(Nc1ccc(CN2CCOCC2)cc1)c1ccc(-c2cccc(Cl)c2)o1,-26%,?,?,-86*,35µM*
COc1ccc(CC(=O)NCc2ccc3c(c2)CCN3C(=O)c2ccc(Cl)cc2)cc1OC,11µM*,/,/,-67*,?
SMILES,LASV entry inh,HCV inh,MARV entry inh,HCMV antiviral,FMDV inh
Oc1ccc(-[n+]2c(-c3ccccc3)cc(-c3ccccc3)cc2-c2ccccc2)cc1,/,8.9µM*,/,-97*,10µM*
O=C(N1CCN(c2ccccn2)CC1)N1c2ccccc2Sc2ccccc21,?,?,?,-66*,?
Cc1ccc(-n2cc(-c3ccccc3)c3c(=O)[nH]cnc32)cc1,15µM*,10%,-28%,-5,7%
CCc1nnc(SCC(=O)Nc2ccc(F)cc2F)c2cc3sc(C)cc3n12,-1%[46.1 µM],/,/,18,-20%
Cc1c(C(=O)N2CCCCC2)oc2ccc(S(=O)(=O)N3CC(C)CC(C)C3)cc12 (stereo unspecified),?,?,11µM*,/,?
CCN(C(=O)Cn1cc(S(=O)(=O)Cc2ccccc2Cl)c2ccccc21)c1ccccc1,-28%[46.1 µM],/,/,0,-21%
CN1CCN(c2nc(-c3ccccc3)cc(C(F)(F)F)n2)CC1,-19%,?,?,-3,-1%
CCN1CCN(c2ccc(NC(=O)c3ccc4c(c3)[nH]c(=O)n4Cc3ccc(F)cc3)cc2)CC1,?,7.1µM*,?,?,-22%
Cc1ccc(C)c(NC(=O)Cn2cnc3nc4c(cc3c2=O)CCCC4)c1,-14%[46.1 µM],/,/,35,-29%
COc1ccc(N(CC(=O)Nc2c(C)n(C)n(-c3ccccc3)c2=O)S(=O)(=O)c2ccccc2)cc1OC,12%,?,?,-5,28%
Cc1cccn2c(=O)c(/C=C(\C#N)c3nc4ccccc4s3)c(Oc3ccc(Br)cc3)nc12,19%[46.1 µM],/,10%[46.1 µM],-3,-10%
CC(=O)Nc1ccc2nc(NC(=O)COc3ccc([N+](=O)[O-])cc3)sc2c1,4%,6%,-12%[46.1 µM],3,1%
Cc1c2c(=O)n(-c3nc4ccccc4s3)nc-2cc(O)n1Cc1ccccc1,/,4%,/,/,7.1µM*
CCCOC(=O)/C(=C\c1ccc([N+](=O)[O-])o1)NC(=O)c1ccccc1,-5%,14µM*,-7%,-12,-1%
COc1ccc(NS(=O)(=O)c2cccc(NC(=O)NC3CCCCC3)c2)cc1,2µM*,?,?,-60*,-17%
Cc1ccc(-c2nn(-c3ccc(F)cc3F)c3c2cnc2ccc(F)cc23)cc1,-16%[46.1 µM],/,/,10,?
NC(=O)C1CCN(CC(O)COc2ccc(-c3ccccc3)cc2)CC1 (stereo unspecified),-18%[46.1 µM],10µM*,?,-33,-6%
CCOC(=O)c1ccc(NC(=O)C(CC)Sc2nc3ncccc3o2)cc1 (stereo unspecified),7%[46.1 µM],/,/,26,-3%
O=C1CC(c2ccc(OCCCCCOc3ccc(C4CC(=O)NC4=O)cc3)cc2)C(=O)N1 (stereo unspecified),?,?,?,-25,28µM*
CCOC(=O)CSc1nc2ccccc2c(=O)n1CCN1CCOCC1,31%,12%,5%,-8,-24%
Cc1nc2c(OCc3ccc(C#N)cc3)cccn2c1N(C)C(=O)CCC1CCCC1,/,/,/,-8,22µM*
COc1ccc2oc(C(=O)N3CCN(S(=O)(=O)c4cccc([N+](=O)[O-])c4)CC3)c(C)c2c1,-1%[46.1 µM],4%,?,-67*,-29%
CCOc1ccccc1NC(=O)c1cc(-c2cc(OC)c(OC)c(OC)c2)nc2ccccc12,11µM*,8.9µM*,?,29,-23%

# Assay outcomes: PubChem BioAssay, National Center for Advancing Translational Sciences (NCATS)
